Data taken from PubChem BioAssay (NCI).
This is part of a sample that, as a whole, favours compounds with a hit. Of some 83,000 tested, about 20% had one in any assay.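 Single-concentration screen, 48 h exposure, 96-well plates. Endpoint: percent growth. Below 10 = active.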 Values without a mark were called inactive. Active and inactive are the calls of the source.

Experiments:
Assay in all cases: NCI-60 one-dose screen, 48 h (100 = growth as untreated, 0 = no growth, -100 = all killed)
[1] = system: BT-549 breast; conditions: 10 µM unless noted
[2] = system: MDA-MB-435 melanoma; conditions: 10 µM unless noted
[3] = system: SW-620 colon; conditions: 10 µM unless noted
[4] = system: MCF7 breast; conditions: 10 µM
[5] = system: HCT-116 colon; conditions: 10 µM unless noted
[6] = system: HCC-2998 colon; conditions: 10 µM unless noted
[7] = system: KM12 colon; conditions: 10 µM unless noted

Compound	growth [1]	growth [2]	growth [3]	growth [4]	growth [5]	growth [6]	growth [7]
COC(=O)C1(C)COP(=O)(Nc2ccc(OC)cc2)OC1 (stereo not given)	98.4%	105%	108%	99.5%	95.3%	94.1%	103%
COC(=O)c1cc2c(n1Cc1ccccc1)-c1oncc1CCC2	79.6%	-13% (active)	34.7%	40.8%	57.4%	76.2%	63%
COc1ccc(-c2cn[nH]c2-c2cc(OC)c(OC)c(OC)c2)cc1OCc1ccccc1	60%	-61.8% (active)	26.6%	17.2%	17.6%	34.8%	14.7%
COc1ccccc1N1CCN(C(CNS(=O)(=O)c2ccc(Cl)cc2)c2cccnc2)CC1 (stereo not given)	84.9%	86.6%	101%	78.3%	82.6%	88%	61.4%
O=C(Cc1ccccc1)NC(c1ccc(Cl)cc1)c1c(O)ccc2ccccc12 (stereo not given)	50%	6.36% (active)	17.5%	8.18% (active)	2.62% (active)	24.8%	15.1%
CCCCN1CCN(c2ccc3nc(-c4ccc5nc(-c6ccc(OC)c(OC)c6)[nH]c5c4)[nH]c3c2)CC1	-59% (active)	-64.5% (active)	-50.8% (active)	-67.2% (active)	-80.2% (active)	-70.2% (active)	-53.5% (active)
CCOc1ccc2c(c1)CN(Cc1ccc(Cl)cc1)CO2	112%	64.7%	69.6%	59.4%	38.7%	86.4%	57.7%
Clc1ccc(-c2nnc(COc3ccc(C4=NNC(c5ccco5)C4)cc3)o2)cc1 (stereo not given)	81.6%	93.1%	94.5%	17.3%	86.1%	82.3%	70.9%
Cc1cc(Br)c(N)c(Br)c1	94.9%	97.4%	101%	92.3%	82.8%	90.6%	104%
O=C(/C=C/c1ccc(C(F)(F)F)cc1)c1ccc(Nc2nc(NCCO)nc(Nc3ccc(Cl)cc3)n2)cc1	57.9%	47.7%	0.404% (active)	-43.1% (active)	-85.6% (active)	-30.2% (active)	-51.2% (active)
COC(=O)/C(CCC=C(C)C)=C1\[C@@H](OC(C)=O)C[C@@]2(C)[C@H]1CC(=O)N[C@H]1[C@@]3(C)CCNC(=O)[C@@H](C)[C@@H]3CC[C@@]12C	107%	105%	103%	93%	101%	103%	102%
Nc1nonc1-n1nncc1-c1cccnc1	105%	102%	111%	93.4%	106%	112%	105%
CCN(CCO)CCNc1ccc(C)c2sc3cc(Cl)ccc3c(=O)c12	69.6%	-68.6% (active)	-85% (active)	-83.1% (active)	-66.1% (active)	-96.8% (active)	7.87% (active)
NC(=O)CSc1nc(-c2ccc(F)cc2)cc(-c2ccco2)n1	99.5%	104%	116%	83.2%	98%	109%	106%
Nc1ccc(C2c3ccccc3Oc3ccccc32)cc1	109%	104%	101%	104%	97.8%	117%	103%
Nc1nc(N)c2c(n1)NC1(C=C(O)c3ccccc31)C1=C(N2)c2ccccc2C1=O (stereo not given)	112%	125%	99.4%	97.1%	101%	109%	109%
COC(=O)C1(C)CCC[C@]2(C)[C@H]3C[C@H]4C(C(C)C)=C[C@]3(CC[C@@H]12)[C@H]1[C@@H]4[C@@H](OCC#CCN2CCOCC2)CC[C@@H]1OCC#CCN1CCOCC1 (stereo not given in full)	97.7%	92.5%	94.7%	77.3%	81%	97.4%	93.2%
COc1ccc(OC)c(/C=C/C(=O)c2c(C)nc3ccccc3c2/C=C/c2ccccc2)c1	59%	46.4%	36.5%	19.8%	34.1%	93.6%	69.4%
O=C(Nc1ccc(Cl)cc1)N1CCN(c2ccc3nncn3n2)CC1	43.4%	-81.4% (active)	-88% (active)	-53.4% (active)	-83.4% (active)	-33.6% (active)	-40.8% (active)
O=C(NCCCN1CCC(N2CCCCC2)CC1)C1=Cc2cc(Br)ccc2OC1	90%	51.3%	56.2%	25.5%	37%	20.4%	12.4%
O=C(Nc1ccccc1O)c1ccc(Oc2cccc(C(=O)Nc3ccccc3O)c2)cc1	3.78% (active)	28.3%	18.4%	11.3%	9.66% (active)	21%	15.8%
Nc1ccc(-c2ccc(-c3ccccc3N)c3[nH]c4ccccc4c23)cc1	53.2%	-58.9% (active)	29.5%	19.6%	22.6%	42.1%	23.6%
O=NN(Cc1cccnc1)C(=O)NC1CCCCC1	112%	108%	107%	92.9%	104%	107%	109%
COc1cc(CNC(=O)c2ccsc2Nc2ccnc(C(F)(F)F)c2)ccc1O	103%	101%	100%	113%	101%	109%	104%
O=C(N/N=C/c1ccccc1O)C(=O)Nc1ccc(F)cc1	59.3%	59.3%	44.5%	20.9%	37.6%	38.8%	42.3%
